High-throughput results (PubChem)
Hits are enriched below; roughly 15% of the tested compounds scored in any of these assays.
ELG1 repair inh = qHTS screen for small molecules that inhibit ELG1-dependent DNA repair in human embryonic kidney (HEK293T) cells expressing luciferase-tagged ELG1. HEK293T ELG1-luciferase reporter, luminescence, 16 h; DNA damage induced by 5-fluorouridine. Potency, µM (titrated, usually from 46.1 µM), usual class: inhibitors. AID 504467, 2011. hit rate 2.3% among 330,000; note: nearly all actives have a fitted effect of over 55% in size
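5-Fluorouridine DNA damage + compound/DMSO, 2,000 cells/well, 16 h, 37 °C/5% CO2. ONE-Glo, 30 min RT, luminescence. Readout = decrease in reporter signal.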
TDP1 cell CPT = qHTS for Inhibitors of human tyrosyl-DNA phosphodiesterase 1 (TDP1): qHTS in cells in presence of CPT | chicken DT40 Tdp1-/-;hTDP1 cells + 20 nM CPT, ATP luminescence, 48 h | Potency, µM (highest dose often 46.2 µM), hits mostly inhibitors | hit rate 12% among 420,000 | AID 686979, 2013; note: nearly all actives have a fitted effect of over 55% in size
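Chicken DT40 Tdp1-/- cells stably complemented with human TDP1 were seeded at 400 cells/well in medium containing 20 nM camptothecin, exposed to pin-transferred compounds, and grown at 37 °C for at least 48 hr. Viability was read as ATP luminescence.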
RORgamma inh = qHTS for inhibitors of ROR gamma transcriptional activity; Nuclear receptor ROR-gamma (Mus musculus), P51450; Drosophila S2 Gal4-RORgamma UAS-luciferase reporter, 20 h; Potency, µM (doses to about 53.6 µM), usual class: inhibitors; hit rate 5.4% among 310,000; note: nearly all actives have a fitted effect of over 60% in size
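Compounds are pin-transferred onto Drosophila Schneider cells expressing a copper-inducible Gal4–ROR gamma transactivation domain fusion. After 1 hr, copper sulfate is added to 700 uM final; luciferase is read 20 hr later.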
VP16 counter = VP16 counterscreen qHTS for inhibitors of ROR gamma transcriptional activity; Drosophila S2 Gal4-VP16 UAS-luciferase, luminescence, 20 h; Potency, µM (series often up to 53.6 µM), hits mostly inhibitors; hit rate 3.5% among 310,000; AID 2546, 2010;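 note: Gal4-VP16 expression switched on by copper sulfate through the metallothionein promoter; nearly all actives have a fitted effect of over 50% in size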
DT40 TDP1 no CPT = qHTS for Inhibitors of human tyrosyl-DNA phosphodiesterase 1 (TDP1): qHTS in cells in absence of CPT; DT40 Tdp1-/- hTDP1 cells, no CPT, ATP luminescence, 48 h; Potency, µM (top dose mostly 46.2 µM), hits mostly inhibitors; hit rate 15% among 420,000; AID 686978, 2013; note: nearly all actives have a fitted effect of over 55% in size
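A cellular qHTS used chicken DT40 cells lacking endogenous Tdp1 but carrying stably transfected human TDP1. Compounds were applied without camptothecin, and cell growth kinetics were judged by ATP-dependent luminescence after ≥48 hr.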
12-LOX inh = Primary qHTS assay for inhibitors of human arachidonate 12S-lipoxygenase (ALOX12): Round 2; Polyunsaturated fatty acid lipoxygenase ALOX12 (Homo sapiens), P18054; purified 12hLO, xylenol orange hydroperoxide absorbance; Potency, µM (titrated, usually from 108 µM), hits mostly inhibitors; hit rate 1.1% among 580,000
Target sequence (P18054 whole entry, looked up): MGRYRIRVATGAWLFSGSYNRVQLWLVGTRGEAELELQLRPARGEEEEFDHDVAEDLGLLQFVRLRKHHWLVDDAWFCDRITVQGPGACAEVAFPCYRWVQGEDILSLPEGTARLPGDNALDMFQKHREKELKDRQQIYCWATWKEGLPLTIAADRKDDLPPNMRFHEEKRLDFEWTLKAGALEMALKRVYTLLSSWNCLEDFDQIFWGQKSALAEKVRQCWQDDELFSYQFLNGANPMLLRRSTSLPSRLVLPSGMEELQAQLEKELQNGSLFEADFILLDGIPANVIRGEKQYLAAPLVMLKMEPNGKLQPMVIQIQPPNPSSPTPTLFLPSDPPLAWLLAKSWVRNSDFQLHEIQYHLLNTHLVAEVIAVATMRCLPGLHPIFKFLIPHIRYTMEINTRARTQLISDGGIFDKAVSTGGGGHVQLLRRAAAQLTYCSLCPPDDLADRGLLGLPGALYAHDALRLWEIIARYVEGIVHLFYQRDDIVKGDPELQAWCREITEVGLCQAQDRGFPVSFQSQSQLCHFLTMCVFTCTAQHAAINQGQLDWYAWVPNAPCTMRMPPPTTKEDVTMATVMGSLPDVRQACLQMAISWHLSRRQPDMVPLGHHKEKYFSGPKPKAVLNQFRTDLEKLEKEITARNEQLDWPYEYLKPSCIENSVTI
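Purified human 12hLO at 150 nM in 25 mM Hepes, 0.01% Triton X-100, pH 7.0, preincubated 15 min at room temperature with compound. Reaction started with 40 uM arachidonic acid, 30 min at room temperature. Hydroperoxide measured by Fe-xylenol orange, 573/405 nm absorbance ratio.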
A number is an active result; - = inactive; ? = inconclusive; . = no result shown. Calls come from the whole dose curve; as a rule, active = well fitted curve in the direction sought with a large enough effect; inconclusive = small, poorly fitted or top-dose-only effect, or another doubt; inactive = no such curve, though single readings can be large; an effect the other way counts as inactive or inconclusive.

SMILES	ELG1 repair inh	TDP1 cell CPT	RORgamma inh	VP16 counter	DT40 TDP1 no CPT	12-LOX inh
COc1cc(S(=O)(=O)N(Cc2cccnc2)Cc2cccc(OC)c2OC)ccc1-n1cnnn1	-	16.4µM	-	-	?	-
CC(C)(C)c1ccc(OCCC(=O)Nc2ccc(N3CCOCC3)cc2N2CCOCC2)cc1	21µM	16µM	.	.	16µM	-
COc1ccccc1OCCSc1nc(-c2ccc(C(C)(C)C)cc2)nc2cc(=O)[nH]n12	.	13µM	.	.	?	-
CC1(C(=O)NCc2ccccc2Br)CCN1Cc1ccccc1OC(F)F (stereo not drawn)	.	?	.	.	23µM	-
COc1ccc(Cc2cnc(NC(=O)c3cc(=O)c4cc(C)ccc4o3)s2)cc1	.	.	.	.	.	-
COc1ccc(CCNC(=S)Nc2ccc(C)cc2C)cc1	-	?	4µM	7.1µM	?	?
Cc1cccc(NC(=O)CCc2ccccc2)c1C	-	-	-	-	-	-
Nc1nc2ccc(S(=O)(=O)N3CCCCC3)cc2s1	-	8.2µM	13µM	?	9.2µM	?
O=C(N/N=C/c1ccc(Br)s1)c1ccncc1	?	?	0.79µM	1µM	?	-
Cc1ccc2nc(NCC(=O)NN)nc(-c3ccccc3)c2c1	-	?	-	-	-	-
CCOC(=O)[C@]12CCCC=C1N(CCC1=CCCCC1)C(=O)[C@H](CC(=O)NCC13CC4CC(CC(C4)C1)C3)C2	.	?	.	.	?	-
O=C(Nc1ccc2c(c1)CCC2)C1CCN(c2c3c(nc4ncnn24)CCC3)CC1	?	23µM	?	-	21µM	-
Cc1cc(C)c(NC(=O)C23CC4CC(C2)CC(c2ccccc2)(C4)C3)c(Cl)c1	.	.	.	.	.	-
O=C(Cn1sc2ccccc2c1=O)Nc1ccc(Cl)cc1	.	5.17µM	.	.	2.59µM	-
COc1ccc(CNC(=O)c2cc(-c3ccc(OC)c(OC)c3)nc3n[nH]c(-c4ccc(C)cc4)c23)cc1	.	5.8µM	.	.	5.17µM	-
CC(=O)c1ccc(N2CCN(C(=O)C3CCN(S(=O)(=O)c4c(C)noc4/C=C/c4ccc(C)cc4)CC3)CC2)cc1	.	6.51µM	.	.	2.59µM	-
COc1cc(C(=O)NC(C)Cn2cccn2)cc(Cl)c1OC (stereo not drawn)	.	.	.	.	.	-
c1ccc2c(c1)CCN(c1nc3cc4c(cc3s1)OCCO4)C2	?	10.3µM	-	-	?	?
CC(=O)N1CCCN(Cc2nnc(C(=O)N3CCC[C@@H]3c3cccc(F)c3)n2-c2ccccc2)CC1	.	.	.	.	.	-
O=C(Nc1ccc(N2CCOCC2)cc1)C1CCCCN1S(=O)(=O)c1ccccc1 (stereo not drawn)	-	?	-	-	?	-
Cc1ccccc1-n1ncc2c1CC(C)(C)CC2NC(=O)CSc1ccncc1 (stereo not drawn)	-	?	?	-	16µM	-
CC(C)c1nc(-c2ccc(OC3CCN(C(=O)c4cc(F)ccc4F)C3)cc2)no1 (stereo not drawn)	.	.	.	.	.	-
COc1cc(NC(=O)Nc2nc(C(N)C(C)C)cs2)cc(OC)c1OC (stereo not drawn)	.	?	.	.	?	-
Cc1nnc(C)n1/N=C/c1cc(Br)cc(Br)c1O	-	-	?	?	-	?
Clc1cccc(Cl)c1-c1nnc2cccc(Cl)n12	-	-	-	-	?	-
O=C1/C(=C/c2cccnc2)CCC/C1=C\c1cccnc1	4.1µM	2.1µM	1.3µM	2.5µM	2.1µM	-
O=C(NCCCc1ccccc1)c1ccc(CS(=O)Cc2ccccc2Cl)o1 (stereo not drawn)	?	-	-	-	?	-
CCN1C(=O)NC(c2ccc(Br)s2)C(C(=O)OC)=C1C (stereo not drawn)	.	.	.	.	.	-
